Screens (PubChem BioAssay)
AMA1-RON2 inh: disrupts binding of P. falciparum AMA1 to RON2; AlphaScreen AMA1-biotinylated RON2 peptide binding; actives 0.2% (n = 360,000); Potency, µM (doses to about 58.2 µM), for the others: at the top dose activity change, negative = inhibition, hits mostly inhibitors;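 further: potency means the concentration at half of the fitted maximal effect; 0% = vehicle wells and -100% = peptide control; nearly all actives have a fitted effect of over 45% in size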
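AMA1 (3D7) with his tag at 25 nM final met compounds first, then biotinylated RON2 peptide at 25 nM; detection used donor plus acceptor beads, 10 µg/mL apiece, read by AlphaScreen after 30 min at room temperature.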
Shiga toxin inh: Shiga toxin inhibition; inhibition, % at 38.7 µM; AID 2315; Vero cells, Shiga toxin protein synthesis inhibition reporter; actives 9.2% (n = 290,000); in the data active means inhibition mostly above about 28%, no sharp cut-off; inactive means mostly below about 43%; further: 0% is about no effect
HCV inh: inhibitors of hepatitis C virus infection; Potency, µM (doses to about 41.8 µM), without a hit: top-dose activity change, negative = inhibition, hits mostly inhibitors; actives 3.4% (n = 340,000); Huh7.5.1 HCVcc-Cre infection, luciferase reporter, 44 h; further: potency means the concentration at half of the fitted maximal effect; on the % scale 0 is the no-effect control and ±100 the full control effect
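Seed cells (1,000/well) for 4 h; treat with compound and infect with HCVcc-Cre, moi about 0.5. Incubate 44 h, then detect luciferase activity.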
CHX counter: affects cycloheximide protein synthesis inhibition readout, counter-screen. cell reporter, cycloheximide protein synthesis inhibition counterscreen. max response, %. actives 12% (n = 300,000). AID 2314; in the data active means max response mostly above about 13%, no sharp cut-off; inactive means mostly below about 14%; further: read at 38.3 µM for the half of the compounds with a filed dose; 0% is about no effect
Pf growth 48h: P. falciparum growth inhibition at 48 hours (one generation). Potency, µM (highest dose often 28.7 µM), inactives show at the highest dose activity change, negative = inhibition, usual class: inhibitors. AID 504832. actives 5.9% (n = 310,000). P. falciparum luciferase growth in erythrocytes, 48 h; further: potency means the concentration at half of the fitted maximal effect; on the % scale 0 is the no-effect control and ±100 the full control effect
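Growth was read as firefly luciferase luminescence after a 48 h, 37 C, 5% CO2 exposure of compounds to reporter-bearing P. falciparum cultures (0.1% parasitemia, 2% hematocrit final) in Albumax-supplemented RPMI 1640.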
Pf growth 96h: P. falciparum growth inhibition at 96 hours; P. falciparum luciferase reporter growth, 96 h; Potency, µM (series often up to 28.7 µM), without a hit: top-dose activity change, negative = inhibition, usual class: inhibitors; actives 6.9% (n = 320,000); AID 504834; further: potency means the concentration at half of the fitted maximal effect; on the % scale 0 is the no-effect control and ±100 the full control effect
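96 h incubation, 37 C, 5% CO2, of luciferase-reporter P. falciparum-infected RBCs (2% hematocrit, 0.05% parasitemia final) with test compounds; endpoint luminescence.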
* marks the source's active call; other numbers are inactive results; ? = inconclusive; · = no result shown; [ ] = another dose, or the depositor's remark. An excerpt weighted towards active compounds, which were near 21% of everything screened. Unless noted, the call rests on the fitted dose curve; in most records, active means well fitted curve in the direction sought with a large enough effect; inconclusive means small, poorly fitted or top-dose-only effect, or another doubt; inactive means no such curve, though single readings can be large; an effect the other way counts as inactive or inconclusive.

SMILES	AMA1-RON2 inh	Shiga toxin inh	HCV inh	CHX counter	Pf growth 48h	Pf growth 96h
CCc1ccc(CN2CCN(Cc3cc(Br)ccc3O)CC2)cc1	?	-8	-28%	-2	0.23µM*	1.2µM*
CCc1nc(SCC(=O)Nc2c(C)nn(C)c2C)c2cnn(-c3ccccc3)c2n1	·	-13	·	1	-17%	-22%
Cc1ccccc1-n1c(SCC(=O)Nc2ccc3c(c2)OCO3)nnc1-c1ccccn1	-4%	8	22µM*	-2	?	29%
O=C(NC(=S)Nc1ccc(N2CCOCC2)cc1)c1ccccc1	?	42	7%	16	216%	33%
CCn1c(CCc2ccccc2)nc2ccccc21	-6%	27	-17%	32*	?	0.13µM*
COc1ccc(CNc2nc3ccc(C)cc3s2)c(OC)c1OC	-1%	41*	?	15*	?	1%
Cc1ccc(CSc2ncnc3c2cnn3-c2ccccc2)cc1	-3%	-12	1%	1	54%	23%
COc1ccc(CNCc2cc3c(C(C)(C)C)nn(-c4ccccc4)c3[nH]c2=O)cc1	68%	35	-1%	4	0.83µM*	·
C=CCOC(=O)C1=C(C)NC(SC)=C(C#N)C1c1cccs1 (centres undefined)	4%	-20	-10%	-5	?	?
O=C(c1ccccc1-c1ncc[nH]1)N1CCc2c([nH]c3ccccc23)C1c1ccccn1 (centres undefined)	?	-8	11%	-3	12µM*	16%
C=CCc1cccc(Cl)c1OCCCNC1CCCC1	-4%	-2	10µM*	2	?	?
Cc1ccc(OCCNC(=O)c2ccccc2SCC(=O)N2CCCC2)cc1	25%	·	20%	·	?	?
O=C(CCc1nc(-c2ccc(Cl)cc2)no1)NCc1ccccc1CN1CCOCC1	-1%	·	-19%	·	-16%	-16%
CCOC(=O)C(C)n1cnc2scc(-c3ccc(C)cc3)c2c1=O (centres undefined)	-12%	-10	-12%	-1	?	?
CC1CN(S(=O)(=O)c2cccc(C(=O)Nc3ccccc3N3CCOCC3)c2)CC(C)O1 (centres undefined)	0%	·	?	·	13µM*	?
Cc1[nH]c(=S)[nH]c(=O)c1Cc1c(O)ccc2ccccc12	22%	·	20%	·	·	·
CCCOC(=O)C(C)n1cnc2scc(-c3ccc(C)cc3)c2c1=O (centres undefined)	-5%	-26	22µM*	3	?	46%
COc1ccc(-c2csc(NC(=O)c3c(C)noc3C)n2)cc1OC	-13%	·	·	·	·	·
COc1ccc(-n2c(/C=C/c3ccc(O)c(O)c3)nc3ccccc3c2=O)cc1	6%	17	?	2	5.2µM*	2.3µM*
O=c1c(O)c(-c2cccs2)oc2ccccc12	24%	15	4%	18*	-26%	-11%
CC(=O)c1ccc(N2CCN(C(=S)Nc3ccc(Oc4ccccc4)cc3)CC2)cc1	31%	14	4.5µM*	-2	-19%	?
COc1cccc(CNC(=O)c2ccc(CS(=O)Cc3ccccc3Cl)o2)c1 (centres undefined)	-7%	·	·	·	·	·
COc1ccc(C(O)C(CN2CCOCC2)c2ccccc2)cc1F (centres undefined)	-4%	9	0%	2	6.6µM*	?
O=C(COC(=O)CNS(=O)(=O)c1cccc(Br)c1)NC(=O)Nc1ccc2c(c1)OCCO2	-2%[2.32 µM]	63*	1%	35*	15%	47%
Cc1ccc(-c2cc(-c3ccc(C)cc3)[n+](-c3ccc(C(=O)O)cc3)c(-c3ccc(C)cc3)c2)cc1	14%	·	41%	·	·	?
